Our source for the activity change, negative = cytotoxicity and Potency values is PubChem BioAssay (Tox21).

Results filed as inconclusive are left out. Entries that show only a call come without a potency. Active and inactive are the calls of the source. Calls come from the whole dose curve; as a rule, active = well fitted cell-killing curve with a large enough effect in the repeat runs; inconclusive = weak or mixed curves, or effect the other way; inactive = flat fitted curve, though single readings scatter.
Potency is the fitted concentration of half-maximal effect.

This test in a line: qHTS RealTime-Glo MT Cell Viability Assay in HEK293 cells - 0 hour (AID 1224880). For activity change, negative = cytotoxicity: top concentration of the series differs between compounds. Note: nearly all actives have a fitted effect of over 45% in size. The settings on record: RealTime-Glo luminescence; series mostly up to 76.8 µM. An excerpt: U.S. Tox21 Program National Center for Advancing Translational Sciences [NCATS] NIH Chemical Genomics Center [NCGC] U.S. Environmental Protection Agency [EPA] National Institutes of Environmental Health Sciences [NIEHS] National Toxicology Program [NTP] U.S. Food and Drug Administration [FDA] Tox21 Assay Overview: Measure of cell viability is critical in the cell-base assay. Analysis of cell viability is necessary for the characterization of cell responses to cytotoxic drugs and environmental stress. A RealTime-Glo MT Cell Viability Assay to monitor cell viability in real time of continues cell culture during 40 hours of compound treatment was used to screen Tox21 10K library compounds in Hek293 cells. The RealTime-Glo MT Cell Viability Assay is a nonlytic, homogeneous, bioluminescent method to measure cell viability in real time using a simple, plate-based method. The assay involves adding NanoLuc luciferase and a cell-permeant prosubstrate to cells in culture. Viable cells reduce the proprietary prosubstrate to generate a substrate for NanoLuc luciferase. This substrate diffuses from cells into the surrounding culture medium, where it is rapidly used by the NanoLuc Enzyme to produce a luminescent signal. The signal correlates with the number of viable cells, making the assay well suited for cytotoxicity studies.
Tox21 Assay Protocol Summary: The mixture of Hek293 cell suspension and reagents were dispensed at 600cells/6 ul/well in 1536-well tissue culture treated black solid bottom plates using a Multidrop dispenser. After the assay plates were incubated at a 37 C/5% CO2 incubator for 5 hours, 23 nL of compounds dissolved in DMSO, positive and negative controls was transferred to the assay plate by a pintool work station. The plates were incubated at 37 C for 40 hours. The luminescence intensity were measured at 0h, 8h, 16h, 24h, 32h and 40h time points using ViewLux plate reader during compound treatment.
In general terms: In qHTS, concentration-response curves come from the screen itself.
As for `CCCCCCCCCCCCCCCCBr`, the activity change, negative = cytotoxicity was 6.45% [at 15.8 µM] (inactive). In the case of `C[C@]12CCC(=O)C=C1C=C[C@@H]1[C@@H]2CC[C@@]2(C)[C@H]1CC[C@@]21CCC(=O)O1`, the Potency entry is “inactive”. In the case of `C[C@@H]1C[C@H]2[C@@H]3CCC4=CC(=O)C=C[C@]4(C)[C@@]3(F)[C@@H](O)C[C@]2(C)[C@@]1(O)C(=O)CO`, the Potency entry was “inactive”. On the same count and under the same terms, the same measure for `O=C(C(=O)c1ccccc1)c1ccccc1`: “inactive”; for `CC(C)CCCCCOC(=O)CCCCC(=O)OCCCCCC(C)C`: “inactive”. Turning to `CC(C)(C)C(=O)C(Oc1ccc(Cl)cc1)n1ccnc1` (stereo not given), the Potency entry was “inactive”. For `CO/N=C1\CN(c2nc3c(cc2F)c(=O)c(C(=O)O)cn3C2CC2)CC1CN` (stereo not given), the Potency entry was “inactive”. For the molecule `CCOC(=O)[C@@H](C)Oc1ccc(Oc2nc3ccc(Cl)cc3o2)cc1`, the Potency entry is “inactive”. For `CC[C@@H]([C@H](C)O)n1ncn(-c2ccc(N3CCN(c4ccc(OC[C@@H]5CO[C@@](Cn6cncn6)(c6ccc(F)cc6F)C5)cc4)CC3)cc2)c1=O`, the Potency result was “inactive”. Take `CN(C)C(=O)Nc1ccc(Oc2ccc(Cl)cc2)cc1`: the Potency result was “inactive”.

Regarding `CC1=NN(c2ccc(C(=O)O)cc2)C(=O)C1`, the Potency entry was “inactive”.

With `CC(=O)[C@H]1CC[C@H]2[C@@H]3C[C@H](C)C4=CC(=O)CC[C@]4(C)[C@H]3[C@@H](O)C[C@]12C`, the Potency was 1.69 µM (active). For `CCN(CC)CCNC(=O)c1ccc(NC(C)=O)cc1`, the Potency entry was “inactive”. `CC(C)(C)C(=O)O`: the Potency entry was “inactive”. As for `C[N+](C)(C)CCOC(N)=O`, the Potency entry is “inactive”.

Take `CO[Si](C)(OC)OC`: the Potency result is “inactive”. Consider `CC(C)C(=O)O`, for which the Potency result is “inactive”. As for `CCCCN(CCCC)C(=S)SSC(=S)N(CCCC)CCCC`, the Potency entry was “inactive”. Turning to `CC(C)=CC=O`, the Potency result was “inactive”. In the case of `c1cnc2c(n1)CCCC2`, the Potency result is “inactive”. On to `C/C=C(\C)C(=O)OCCC(C)CCC=C(C)C` (stereo not given), for which the Potency result is “inactive”.

`COc1cc2c(cc1OC)-c1cc(=Nc3c(C)cc(C)cc3C)n(C)c(=O)n1CC2`: the Potency result was “inactive”. Still for that read-out and setting: the same measure for `Nc1nc(Cl)nc2c1ncn2[C@@H]1O[C@H](CO)[C@@H](O)[C@@H]1F`: “inactive”. Regarding `CCOC(=O)c1ccccc1C`, the Potency result was “inactive”. For `COC(=O)CC(=O)C(C)(C)C`, the Potency result was “inactive”. `CCCC1C(CC)=CC(CC)=CN1c1ccccc1` (stereo not given): the Potency entry was “inactive”. For the molecule `Cc1nccn1-c1ccc(Sc2cccc(C3(C(N)=O)CCOCC3)c2)cc1`, the Potency entry was “inactive”. For the molecule `O=C(O)c1ccccc1NCCc1ccccc1`, the Potency result is “inactive”. With `CCCCCCCC/C=C\CCCCCCCC(=O)OC`, the Potency entry was “inactive”.

Take `CC(=O)Oc1ccc(C(=C2CCCCC2)c2ccc(OC(C)=O)cc2)cc1`: the Potency result was “inactive”. The same measure, in the same setting: under `CCC(Cc1ccccc1)(C(=O)c1ccc(N2CCOCC2)cc1)N(C)C` (stereo not given) stands “inactive”. On to `CCCCCCCCCCOS(=O)(=O)O`, for which the Potency result is “inactive”. On to `O=Cc1c(Cl)cccc1Cl`, for which the Potency entry was “inactive”. For `CCCCCCCCCCCC[N+](C)(C)CCCS(=O)(=O)[O-]`, the Potency result was “inactive”. On the same count and under the same terms, the same measure for `COC(=O)c1cc(S(N)(=O)=O)ccc1OC`: “inactive”; for `CC1=CC(O)CC(C)(C)C1` (stereo not given): “inactive”; for `c1ccc(COCc2ccccc2)cc1`: “inactive”. In the case of `C(=C\c1ccccc1)/CN1CCN(C(c2ccccc2)c2ccccc2)CC1`, the Potency result is “inactive”. Turning to `C=CC(C)(O)CCCC(C)CCCC(C)CCCC(C)C` (stereo not given), the Potency result was “inactive”. As for `N#C[C@@H]1C[C@@H]2C[C@@H]2N1C(=O)[C@@H](N)C12CC3CC(CC(O)(C3)C1)C2`, the Potency result is “inactive”.
